The list is not random: actives were taken first. Their share in the collection is about 2.9%.
Pol eta inh-1: blocks human DNA polymerase eta activity | Potency, µM (top dose mostly 114 µM), hits mostly inhibitors | recombinant Pol eta, fluorescent DNA replication assay | Q9Y253 | 390,000 tested, 1.2% active | AID 588591
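Fluorescent replication assay: 50 nM final substrate added after a 15 min room-temperature compound preincubation with 10 nM enzyme. Signal taken at 0 min and again at 10 min.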
12-LOX inh: inhibitors of human 12S-lipoxygenase ALOX12. P18054. purified 12hLO, xylenol orange hydroperoxide absorbance. Potency, µM (titrated, usually from 108 µM), actives largely listed as inhibitors. 580,000 tested, 1.1% active. AID 1671190
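Purified human 12hLO at 150 nM in 25 mM Hepes, 0.01% Triton X-100, pH 7.0, preincubated 15 min at room temperature with compound. Reaction started with 40 uM arachidonic acid, 30 min at room temperature. Hydroperoxide measured by Fe-xylenol orange, 573/405 nm absorbance ratio.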
Pol beta inh: DNA polymerase beta (human) inhibition; P06746; Pol beta primer extension/strand displacement, fluorescence kinetic; Potency, µM (highest dose often 114 µM), most hits filed as inhibitors; 340,000 tested, 1.3% active; AID 485314
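Enzyme-only controls used 10 nM Pol beta; buffer lacking enzyme served as negative control. Compound preincubated 15 min, then 50 nM substrate added; 0 and 10 min reads at room temperature.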
Pol iota inh: blocks human DNA polymerase iota activity; Q9UNA4; Potency, µM (doses to about 115 µM), hits mostly inhibitors; AID 588590; 390,000 tested, 1% active; Pol iota fluorescent replication assay, 10 min
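Pol iota at 10 nM preincubated 15 min with compounds at room temperature; reaction started with fluorescent substrate, 50 nM final. Fluorescence read kinetically at 0 and 10 min; buffer-only wells as negative control.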
PI5P4Ka inh: PI5P4K alpha (human) kinase inhibition | PI5P4Kalpha enzyme, ADP-Glo luminescence, 60 min; hits give low values | max response, % | 330,000 tested, 1.2% active | AID 652105; active means max response of -50% or lower; inconclusive means between -30% and -50%; inactive means -30% or higher; further: value at the top dose of about 77 µM
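ADP-Glo luminescence end-point read after a 60 min room-temperature kinase reaction of PI5P4Kalpha plus substrate, initiated with ATP at 5 microM final. Buffer: 0.038 M HEPES pH 7.4, EGTA, 0.1% CHAPS, 5% DMSO.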
Pol kappa inh-1: DNA polymerase kappa (human) inhibition | purified Pol kappa, fluorescent DNA synthesis assay, 10 min | Potency, µM (top dose mostly 107 µM), hits mostly inhibitors | 400,000 tested, 0.53% active | Q9UBT6
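10 nM Pol kappa was preincubated with compounds for 15 min at room temperature. Reaction started with 50 nM (final) substrate. Fluorescence read kinetically at 0 and 10 min.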
BAZ2B confirm: confirmation of human BAZ2B bromodomain inhibitors. shares compounds with Pol kappa inh-1. AlphaScreen BAZ2B / biotin-H3K14Ac peptide displacement. Potency, µM, hits mostly inhibitors. 25 tested, 100% active. AID 588809; calls by dose curve
Target sequence (Q9UIF8 whole entry, looked up): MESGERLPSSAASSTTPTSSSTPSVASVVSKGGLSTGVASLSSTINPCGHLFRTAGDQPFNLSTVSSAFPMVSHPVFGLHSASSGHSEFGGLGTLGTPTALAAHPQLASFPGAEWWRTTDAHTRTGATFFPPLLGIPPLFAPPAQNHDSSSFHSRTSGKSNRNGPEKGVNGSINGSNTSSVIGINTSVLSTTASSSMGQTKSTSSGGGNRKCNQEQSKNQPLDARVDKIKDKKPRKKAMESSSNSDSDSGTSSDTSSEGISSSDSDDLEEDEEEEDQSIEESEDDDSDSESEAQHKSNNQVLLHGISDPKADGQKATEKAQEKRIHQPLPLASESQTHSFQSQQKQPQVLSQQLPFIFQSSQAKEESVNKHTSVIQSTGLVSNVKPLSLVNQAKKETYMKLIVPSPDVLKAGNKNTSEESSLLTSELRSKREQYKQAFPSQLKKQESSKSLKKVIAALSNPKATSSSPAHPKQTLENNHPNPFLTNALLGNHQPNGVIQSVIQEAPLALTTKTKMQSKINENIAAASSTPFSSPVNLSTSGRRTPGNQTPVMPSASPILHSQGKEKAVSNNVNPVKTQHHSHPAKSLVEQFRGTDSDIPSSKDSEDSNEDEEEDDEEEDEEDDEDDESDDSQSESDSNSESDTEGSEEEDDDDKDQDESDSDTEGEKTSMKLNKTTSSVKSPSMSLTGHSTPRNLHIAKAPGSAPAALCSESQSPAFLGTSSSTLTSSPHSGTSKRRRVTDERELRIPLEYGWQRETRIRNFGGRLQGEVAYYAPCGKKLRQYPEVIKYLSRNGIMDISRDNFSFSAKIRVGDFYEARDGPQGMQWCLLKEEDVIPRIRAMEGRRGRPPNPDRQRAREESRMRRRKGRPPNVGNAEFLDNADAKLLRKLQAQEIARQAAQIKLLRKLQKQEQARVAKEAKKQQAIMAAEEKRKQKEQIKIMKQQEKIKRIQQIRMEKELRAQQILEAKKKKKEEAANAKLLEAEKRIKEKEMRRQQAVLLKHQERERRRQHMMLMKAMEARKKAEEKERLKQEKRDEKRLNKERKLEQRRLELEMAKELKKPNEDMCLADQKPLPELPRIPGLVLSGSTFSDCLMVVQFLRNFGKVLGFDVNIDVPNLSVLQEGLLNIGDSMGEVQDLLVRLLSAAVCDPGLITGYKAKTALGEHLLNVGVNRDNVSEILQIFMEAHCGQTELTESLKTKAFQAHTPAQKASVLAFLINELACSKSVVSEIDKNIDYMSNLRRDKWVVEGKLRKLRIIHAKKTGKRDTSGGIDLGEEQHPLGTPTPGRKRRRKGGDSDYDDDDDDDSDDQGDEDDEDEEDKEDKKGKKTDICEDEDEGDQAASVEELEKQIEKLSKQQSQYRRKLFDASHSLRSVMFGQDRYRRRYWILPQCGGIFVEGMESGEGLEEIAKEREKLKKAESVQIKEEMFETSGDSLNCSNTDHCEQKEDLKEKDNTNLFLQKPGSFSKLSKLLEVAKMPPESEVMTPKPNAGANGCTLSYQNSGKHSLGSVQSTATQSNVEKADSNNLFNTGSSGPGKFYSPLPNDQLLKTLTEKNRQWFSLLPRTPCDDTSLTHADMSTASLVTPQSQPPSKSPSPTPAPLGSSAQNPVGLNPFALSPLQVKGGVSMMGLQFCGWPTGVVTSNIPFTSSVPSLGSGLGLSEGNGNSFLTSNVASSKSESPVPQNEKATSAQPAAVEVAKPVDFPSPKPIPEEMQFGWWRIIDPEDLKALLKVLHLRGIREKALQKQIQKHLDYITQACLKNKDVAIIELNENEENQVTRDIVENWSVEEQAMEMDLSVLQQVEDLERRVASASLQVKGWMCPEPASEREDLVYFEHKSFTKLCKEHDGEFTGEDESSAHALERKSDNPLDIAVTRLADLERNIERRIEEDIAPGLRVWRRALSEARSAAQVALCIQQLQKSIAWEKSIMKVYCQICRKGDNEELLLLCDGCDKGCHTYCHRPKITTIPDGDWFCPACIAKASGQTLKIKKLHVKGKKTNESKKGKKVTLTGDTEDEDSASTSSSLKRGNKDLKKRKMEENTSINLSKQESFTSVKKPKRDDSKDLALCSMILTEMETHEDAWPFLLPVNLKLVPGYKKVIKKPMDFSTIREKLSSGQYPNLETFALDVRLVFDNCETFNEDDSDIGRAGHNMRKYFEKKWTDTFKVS
AlphaScreen ctr: interferes with AlphaScreen signal in BAZ2B counterscreen. shares compounds with Pol kappa inh-1. AlphaScreen biotin-His6 peptide bead counterscreen, signal decrease. Potency, µM (doses to about 57.1 µM), actives largely listed as inhibitors. 25 tested, under 10 active;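 active means clear concentration-dependent signal drop in the bead assay lacking the target, so a primary-screen artifact; inconclusive means weak, partial or single-dose response; inactive means no response, so a real primary hit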
TbPGK inh: TbPGK inhibition, hit validation; shares compounds with Pol kappa inh-1; TbPGK coupled GAPDH assay, Kinase-Glo luminescence; Potency, µM (titrated, usually from 57.5 µM), actives largely listed as inhibitors; 500 tested, 79% active; AID 686980; further: nearly all actives have a fitted effect of over 65% in size
Pol iota confirm: Inhibitors of human DNA polymerase iota, confirmation | shares compounds with Pol kappa inh-1 | Pol iota primer extension, TAMRA/BHQ fluorescence | Potency, µM, hits mostly inhibitors | 1,500 tested, 77% active
Pol kappa inh-2: confirmation of human DNA polymerase kappa inhibitors; shares compounds with Pol eta inh-1; purified Pol-kappa, fluorescent strand-displacement substrate; Potency, µM, usual class: inhibitors; 920 tested, 76% active
Pol eta inh-2: confirmation of human DNA polymerase eta inhibitors; shares compounds with Pol eta inh-1; Pol eta primer extension, TAMRA/BHQ fluorescence, 10 min; Potency, µM, hits mostly inhibitors; 2,600 tested, 64% active
Hits are given with their value; n = inactive; u = inconclusive; x = not tested or not shown. Unless noted, the call rests on the fitted dose curve; in most records, active means well fitted curve in the direction sought with a large enough effect; inconclusive means small, poorly fitted or top-dose-only effect, or another doubt; inactive means no such curve, though single readings can be large; an effect the other way counts as inactive or inconclusive.

SMILES	Pol eta inh-1	12-LOX inh	Pol beta inh	Pol iota inh	PI5P4Ka inh	Pol kappa inh-1	Pol iota confirm	others
Oc1ccc(C[C@H]2NCCc3cc(O)c(O)cc32)cc1O	n	u	n	79µM	n	u	21
Cc1cc(/C=C2/C(=O)NC(=O)N(c3ccccc3)C2=O)c(C)n1-c1ccc(F)cc1	u	n	x	u	n	n	x
Cc1cc(N2CCCC2)ccc1C=C(C#N)C#N	n	n	n	n	n	n	x
Cn1cccc1/C=C1\C(=O)NC(=O)N(Cc2ccco2)C1=O	10µM	u	14µM	7.9µM	-80	22µM	17	Pol eta inh-2=17
O=C1NC(=O)N(c2ccc(Cl)cc2)C(=O)/C1=C\c1ccc(Sc2nc3ccccc3[nH]2)o1	18µM	8.9µM	22µM	u	-87	20µM	38	Pol kappa inh-2=15;Pol eta inh-2=27
COc1ccc(/C=C2\C(=O)NC(=S)N(C)C2=O)cc1C	2.8µM	u	n	u	-57	50µM	x	TbPGK inh=4.1µM
CCOC(=O)CCCc1sc(N)nc1-c1[nH]c(=O)[nH]c1C	u	x	n	u	x	u	x	BAZ2B confirm=10;AlphaScreen ctr=u
O=C(NC1CC1)c1cc(-c2ccco2)nc2ccccc12	3.5µM	u	u	u	-101	20µM	x	BAZ2B confirm=10;AlphaScreen ctr=u
COc1cc2c(ccc3c4cc(OC)c(OC)cc4c[n+](C)c23)cc1O	u	n	x	u	n	32µM	19
COc1ccc(/C(=N/OC(C)=O)c2nccc3cc(OC)c(OC)cc23)cc1OC	n	n	n	n	n	n	x
CCCCN1C(=O)/C(=C/c2ccc(N3CCCCCC3)cc2)C(=O)NC1=S	x	x	n	x	x	x	x
Cc1ncc2c(n1)C[C@@H]1CC[C@H]2N1C(=O)CC1CCCC1	x	n	x	x	x	x	x
O=C1NCC2(CCCN(Cc3cc(=O)c4cccc(F)c4[nH]3)C2)O1 (stereo not drawn)	x	n	x	x	x	x	x
CCN(CCCl)c1cc(CN(C)C)cc(NC(=O)c2ccc(C(=O)Nc3cc(CN(C)C)cc(N(CC)CCCl)c3)cc2)c1	11µM	u	x	28µM	u	u	24	Pol kappa inh-2=0.53
O=C1NC(=O)N(Cc2ccco2)C(=O)/C1=C/C=C/c1ccco1	4µM	40µM	u	u	-83	14µM	6.7	Pol eta inh-2=4.8
O=C(NC[C@H]1C[C@@H]2CCN1C[C@@H]2CN1CCOCC1)Nc1ccsc1	x	n	x	x	x	x	x
COc1ccc(NC(=O)CN(C)C(=O)c2cc3c(s2)CCC3)cc1	3.2µM	x	x	7.1µM	-69	10µM	x	BAZ2B confirm=7.9;AlphaScreen ctr=n
CCOC(=O)C1=C(C)N=c2s/c(=C\c3ccc(OCC(=O)O)cc3)c(=O)n2C1c1ccc(Cl)cc1 (stereo not drawn)	u	u	22µM	u	n	50µM	21	BAZ2B confirm=14;AlphaScreen ctr=n;TbPGK inh=4.6µM
COc1ccccc1-c1cc([C@H]2CN3CC[C@H]2C[C@@H]3CNC(=O)c2cccs2)n(C)n1	x	n	x	x	x	x	x
CCOP(=O)(OCC)C(O)c1ccccc1 (stereo not drawn)	n	n	u	n	n	n	x
O=C1NC(=S)N(c2ccc(F)cc2)C(=O)/C1=C\c1ccoc1	1µM	x	2.2µM	u	-87	1µM	x	TbPGK inh=0.23µM
CN1C(=O)C(=Cc2ccc(Sc3ccccc3)o2)C(=O)N(C)C1=S	45µM	n	x	u	u	u	u	Pol kappa inh-2=17;Pol eta inh-2=38
COCCN(Cc1cc2cc3c(cc2nc1Cl)OCO3)C(=O)c1ccc(C)cc1	n	n	n	n	n	n	x	BAZ2B confirm=11;AlphaScreen ctr=u

Bioassay records: PubChem, National Center for Advancing Translational Sciences (NCATS)
